In PubChem BioAssay (NCATS):
“And” between values parts separate entries of the source, which are not always exact repeats. Equal entries are not always repeated. Results filed as inconclusive are left out. The source made the active and inactive calls. Unless noted, calls come from the whole dose curve; as a rule, active = well fitted curve in the direction sought with a large enough effect; inconclusive = small, poorly fitted or top-dose-only effect, or another doubt; inactive = no such curve, though single readings can be large; an effect the other way counts as inactive or inconclusive.

How the values were obtained:
[1] = Cell Viability - Hek293 (AID 427;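 active = compounds whose dose-response curve shows a full or clear partial loss of cell viability, called from curve shape rather than a numeric limit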;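 note: potency is the fitted concentration of half-maximal effect; cells exposed to compound for 40 hours at 37 °C before reading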); settings: qHTS
Summary of the method: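 qHTS, human embryonic kidney (adenovirus-transformed) cells; 40 hr cpd, 37 °C; CellTiter-Glo ATP luminescence. Norm: DMSO = 0, 100 uM tamoxifen = 100% inhibition. Hill-fit AC50.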

[2] = Cell Viability - N2a (AID 540); settings: N2a mouse neuroblastoma cell viability; activity change, negative = cytotoxicity: at 92.2 µM (top of the series);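 note: plate controls were DMSO alone for no effect and tamoxifen control for full effect; nearly all actives have a fitted effect of over 45% in size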
Summary of the method: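 CellTiter-Glo ATP luminescence, read 20 min after reagent at room temperature, reported viability following 40 h compound treatment at 37 °C. N2a mouse neuroblastoma cells seeded 1500/well; Hill equation gave AC50.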

[3] = Cell Viability - SH-SY5Y (AID 544); settings: SH-SY5Y neuroblastoma cell viability; viability change, negative = cytotoxic: at 92.2 µM (top of the series);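 note: cells exposed to compound for 40 hours; nearly all actives have a fitted effect of over 55% in size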
Summary of the method: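 Cytotoxicity measured via ATP-dependent luciferase luminescence (CellTiter-Glo) following 40 h, 37 °C exposure of 1500 SH-SY5Y cells per well. Concentration-response data were fitted with the standard Hill equation to give AC50.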

[4] = Cellular Toxicity (caspase-3) H-4-II-E (AID 663); settings: H-4-II-E rat hepatoma; Potency: caspase-3 activation; series mostly up to 92.2 µM;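 note: cells exposed to compound for 16 hr before readout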
Summary of the method: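 Caspase 3/7 activation measured by luminescent aminoluciferin substrate cleavage after 16 hr compound treatment of H-4-II-E cells in complete medium. Increase normalized between DMSO (basal) and 100 uM tamoxifen (100%); Hill-equation AC50 from concentration-response.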

[5] = Cell Viability - LYMP2-001 (AID 921); settings: LYMP2-001 lymphoblastoid cell viability; series mostly up to 92.2 µM;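 note: cells exposed to compound for 24 h at 37 °C; 0% = DMSO only and full inhibition = tetraoctylammonium bromide control wells; nearly all actives have a fitted effect of over 70% in size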
Summary of the method: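 CellTiter-Glo luminescence (intracellular ATP) after 24 hr compound exposure at 37 C, 2500 lymphoblastoid cells/well in complete medium. AC50 fitted with standard Hill equation; tetraoctylammonium bromide positive control.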

[6] = MultiTox-Fluor Cytotoxicity Assay - LYMP1-002 - Dead Cells (AID 960); settings: LYMP1-002 lymphoblastoid cells, dead-cell protease fluorescence; series mostly up to 46.1 µM;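 note: 0% = DMSO and 100% = tetraoctylammonium bromide; nearly all actives have a fitted effect of over 60% in size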
Summary of the method: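 Dead-cell fluorescence (Ex/Em 485/520) after 16 h compound exposure at 37 C of LYMP1-002 lymphoblastoid cells in complete medium; AC50 by Hill equation, with data scaled between DMSO and 15 uM tetraoctylammonium bromide.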

[7] = Cell Viability - LYMP2-009 (AID 968); settings: LYMP2-009 lymphoblastoid cell viability; series mostly up to 92.2 µM;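 note: cells exposed to compound for 24 h at 37 °C; 0% = DMSO alone and the full-kill end = tetraoctylammonium bromide at 92 µM; nearly all actives have a fitted effect of over 55% in size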
[8] = Cell Viability - LYMP2-006 (AID 978); settings: LYMP2-006 lymphoblastoid cell viability, qHTS; series mostly up to 92.2 µM;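 note: cells exposed to compound for 24 hours; % is set by controls: 0 for no effect and ±100 for the full control effect; nearly all actives have a fitted effect of over 60% in size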
Summary of the method: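 qHTS, 1536-well; 2500 cells/well, 5 hr 37 C; cpd 24 hr 37 C; CellTiter-Glo 30 min RT; luminescence. Tetraoctylammonium bromide pos. ctrl. AC50 via Hill eqn.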

[9] = qHTS assay for small molecule agonists of retinoid X receptor alpha signaling (AID 588544; calls by dose curve;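 for activation: 0% = DMSO basal wells and 100% = reference agonist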); settings: HEK293T RXRa-UAS-bla, beta-lactamase reporter, 18 h; 530 nm emission
[10] = biological target: Retinoic acid receptor RXR-alpha (Homo sapiens) (UniProt P19793); experiment: as above; settings: HEK293T RXRa-UAS-bla, beta-lactamase reporter, 18 h; series mostly up to 76.7 µM
[11] = biological target: Thyroid hormone receptor beta (Homo sapiens) (UniProt P10828); experiment: qHTS assay for small molecule antagonists of thyroid hormone receptor beta signaling (AID 588547; active = well fitted inhibition curve with a large enough effect in the signal ratio, with a control signal flat, not every such curve was filed as active; the % refers to the signal ratio;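 note: cells stimulated with 0.4 nM T3 agonist during compound exposure; % is set by controls: 0 for no effect and ±100 for the full control effect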); settings: TR-UAS-bla HEK293, beta-lactamase ratio, antagonist mode, 18 h
Summary of the method: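 Inhibition of T3-driven (0.4nM final) beta-lactamase reporter activity was measured over 0.59 nM to 92 uM compound after 18 h at 37 C. The cells were GripTite HEK293 TR-UAS-bla in charcoal/dextran-stripped serum, with CCF4 ratio read-out and IC50 from Hill fits.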

[12] = qHTS assay for small molecule disruptors of the mitochondrial membrane potential - 1 hr assay (AID 651754; calls by dose curve; note: % is set by controls: 0 for no effect and ±100 for the full control effect; nearly all actives have a fitted effect of over 35% in size); settings: series mostly up to 92.2 µM
Summary of the method: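 Mitochondrial potential in living HepG2 cells after 1 hr compound treatment at 37C was read with Mito-MPS dye added for a further 30 min. Red aggregate and green monomer fluorescence were measured; loss of potential leaves dye as cytoplasmic monomers.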

[13] = qHTS assay for small molecule disruptors of the mitochondrial membrane potential - 5 hr assay (AID 651755; calls by dose curve; note: % is set by controls: 0 for no effect and ±100 for the full control effect; nearly all actives have a fitted effect of over 40% in size); settings: JC-1-type ratio dye; series mostly up to 92.2 µM
Summary of the method: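 Membrane-potential dye readout: red aggregate (540 ex/590 em) versus green monomer (490 ex/535 em) fluorescence after 30 min dye loading, following 5 hr compound exposure at 37C of overnight-plated HepG2 cells.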

[14] = biological target: Nuclear receptor ROR-gamma (Homo sapiens) (UniProt P51449); experiment: qHTS assay for small molecule antagonists of the retinoid-related orphan receptor gamma (ROR-gamma) signaling pathway (AID 651802); settings: ROR-gamma antagonist cell reporter assay; series mostly up to 92.2 µM;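 note: CHO cells with doxycycline-induced ROR-gamma expression; luciferase reporter luminescence driven by ROR response element; % is set by controls: 0 for no effect and ±100 for the full control effect; nearly all actives have a fitted effect of over 60% in size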
Summary of the method: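 Luminescence (One-Glo, 30 min RT) measured 16 h after compound addition and doxycycline induction at 37C. Reporter: RORE-luciferase under TET-inducible ROR-gamma in CHO cells.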

[15] = qHTS assay for small molecule agonists of the antioxidant response element (ARE) signaling pathway measured by Nrf2-dependant transcriptional activity - cell viability counter screen (AID 720653; active = well fitted curve in the direction sought with a large enough effect in the repeat runs; an effect the other way counts as inactive or inconclusive; note: % is set by controls: 0 for no effect and ±100 for the full control effect); settings: ARE-bla HepG2 viability, CellTiter-Glo ATP luminescence, 16 h; stronger effect = lower value
Summary of the method: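 Cytotoxicity counter screen: intracellular ATP quantified by CellTiter-Glo luminescence in the same ARE-bla HepG2 plates, after 16 h compound exposure and a 2 h beta-lactamase substrate step.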

[16] = qHTS assay for cell viability of HEK293 cells (AID 743288); settings: ATP luminescence (CellTiter-Glo), 18 h, stronger effect = lower value; note: % is set by controls: 0 for no effect and ±100 for the full control effect; nearly all actives have a fitted effect of over 50% in size
Summary of the method: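 ATP luminescence (CellTiter-Glo) reports metabolically competent cell number after parental HEK293 cells, 2,000/well, were treated with DMSO-dissolved compounds for 18 h at 37 C; reagent incubation 30 min, room temperature.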

[17] = Cellular Toxicity (caspase-3) Mesangial (AID 660); settings: mesangial cells, normalized: DMSO 0%, 100 µM tamoxifen 100%; series mostly up to 91.7 µM;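 note: combined caspase 3 and 7 activity read by Caspase-Glo luminescence; cells exposed to compound for 16 h before the caspase read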
Summary of the method: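 Caspase 3/7 activation measured by Caspase-Glo 3/7 luminescence (20 min, room temperature) following 16 h exposure of mesangial cells (1000/well); AC50 from Hill-equation fit, normalized to DMSO and 100 uM tamoxifen.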

[18] = Cellular Toxicity (caspase-3) NIH 3T3 (AID 666); settings: NIH 3T3 caspase-3 activation, apoptosis/toxicity; series mostly up to 92.2 µM;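 note: caspase signal read after 16 h compound exposure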; note: potency is the fitted concentration of half-maximal effect;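 for caspase-3 activation: 0% = DMSO basal and 100% = 100 µM tamoxifen stimulation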
Summary of the method: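 Caspase-Glo 3/7 luminescence reported caspase activation in 1000 NIH 3T3 cells/well after 16 h compound exposure at 37 C. DMSO set basal and 100 uM tamoxifen set 100% stimulation; concentration-response modeled with the Hill equation for AC50.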

[19] = biological target: Vitamin D3 receptor (Homo sapiens) (UniProt P11473); experiment: qHTS assay for small molecule antagonists of vitamin D receptor signaling (AID 588541; calls by dose curve;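 note: receptor activated by calcitriol during compound treatment; % is set by controls: 0 for no effect and ±100 for the full control effect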); settings: HEK293T VDR-UAS-bla, beta-lactamase ratio, antagonist mode; series mostly up to 76.7 µM
Summary of the method: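 Antagonist-mode beta-lactamase reporter assay: HEK293T VDR-UAS-bla cells were exposed to titrated compound alongside 1-alpha,25-dihydroxyvitamin D3 at 3 nM final for 16 h. Values were normalized to the 50 nM agonist control and DMSO basal, with IC50 and efficacy from Hill equation fits.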

[20] = Cellular Toxicity (caspase-3) SHSY5Y (AID 657); settings: SH-SY5Y caspase-3 activation, DMSO zero, 10 µM staurosporine = 100%; series mostly up to 91.7 µM;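 note: cells exposed to compound for 16 hours at 37 °C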
Summary of the method: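 Luminescent caspase-3/7 readout (aminoluciferin release) in SH-SY5Y cells after 16 h compound exposure in complete medium. Activity scaled between DMSO basal and 10 uM staurosporine as 100%; concentration-response fitted to Hill equation for AC50.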

Vitamin D3 receptor (Homo sapiens), sequence (P11473 whole entry, looked up): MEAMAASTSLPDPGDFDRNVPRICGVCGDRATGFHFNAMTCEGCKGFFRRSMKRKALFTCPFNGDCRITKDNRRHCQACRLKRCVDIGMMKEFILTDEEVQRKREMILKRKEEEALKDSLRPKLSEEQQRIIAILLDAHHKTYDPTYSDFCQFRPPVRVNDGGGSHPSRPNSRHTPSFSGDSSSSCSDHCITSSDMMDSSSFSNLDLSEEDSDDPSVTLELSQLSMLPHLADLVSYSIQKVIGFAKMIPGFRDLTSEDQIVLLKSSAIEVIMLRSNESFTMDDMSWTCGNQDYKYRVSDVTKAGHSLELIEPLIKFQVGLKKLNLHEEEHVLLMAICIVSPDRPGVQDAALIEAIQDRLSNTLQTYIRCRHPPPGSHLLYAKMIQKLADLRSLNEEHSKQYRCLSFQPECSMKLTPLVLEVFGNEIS
Nuclear receptor ROR-gamma (Homo sapiens), sequence (P51449 whole entry, looked up): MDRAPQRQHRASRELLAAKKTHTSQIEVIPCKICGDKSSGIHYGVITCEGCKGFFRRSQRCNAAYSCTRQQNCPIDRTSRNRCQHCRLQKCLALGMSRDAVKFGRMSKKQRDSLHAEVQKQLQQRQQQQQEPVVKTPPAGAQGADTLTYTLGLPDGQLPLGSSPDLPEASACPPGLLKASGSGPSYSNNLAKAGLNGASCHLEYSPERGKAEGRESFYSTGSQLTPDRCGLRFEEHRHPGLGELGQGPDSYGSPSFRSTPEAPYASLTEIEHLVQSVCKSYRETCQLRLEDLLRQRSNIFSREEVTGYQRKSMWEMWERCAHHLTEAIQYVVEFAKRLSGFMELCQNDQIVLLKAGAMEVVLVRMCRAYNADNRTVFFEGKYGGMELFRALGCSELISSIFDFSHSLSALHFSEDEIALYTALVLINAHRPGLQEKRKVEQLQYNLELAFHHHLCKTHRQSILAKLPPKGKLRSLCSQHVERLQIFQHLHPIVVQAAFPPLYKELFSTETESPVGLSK
Thyroid hormone receptor beta (Homo sapiens), sequence (P10828 whole entry, looked up): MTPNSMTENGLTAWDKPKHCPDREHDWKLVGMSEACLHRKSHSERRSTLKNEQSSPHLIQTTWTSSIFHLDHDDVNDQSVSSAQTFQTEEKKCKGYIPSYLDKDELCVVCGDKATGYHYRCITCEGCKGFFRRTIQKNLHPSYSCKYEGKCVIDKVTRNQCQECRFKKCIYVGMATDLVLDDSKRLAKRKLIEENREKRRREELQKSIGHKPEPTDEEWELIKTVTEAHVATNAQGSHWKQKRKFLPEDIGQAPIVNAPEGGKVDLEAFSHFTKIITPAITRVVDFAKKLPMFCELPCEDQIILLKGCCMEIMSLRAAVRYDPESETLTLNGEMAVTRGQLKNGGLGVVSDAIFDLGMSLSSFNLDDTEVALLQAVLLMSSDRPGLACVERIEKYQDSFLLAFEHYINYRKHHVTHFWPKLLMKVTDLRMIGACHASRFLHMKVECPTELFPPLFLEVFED
Retinoic acid receptor RXR-alpha (Homo sapiens), sequence (P19793 whole entry, looked up): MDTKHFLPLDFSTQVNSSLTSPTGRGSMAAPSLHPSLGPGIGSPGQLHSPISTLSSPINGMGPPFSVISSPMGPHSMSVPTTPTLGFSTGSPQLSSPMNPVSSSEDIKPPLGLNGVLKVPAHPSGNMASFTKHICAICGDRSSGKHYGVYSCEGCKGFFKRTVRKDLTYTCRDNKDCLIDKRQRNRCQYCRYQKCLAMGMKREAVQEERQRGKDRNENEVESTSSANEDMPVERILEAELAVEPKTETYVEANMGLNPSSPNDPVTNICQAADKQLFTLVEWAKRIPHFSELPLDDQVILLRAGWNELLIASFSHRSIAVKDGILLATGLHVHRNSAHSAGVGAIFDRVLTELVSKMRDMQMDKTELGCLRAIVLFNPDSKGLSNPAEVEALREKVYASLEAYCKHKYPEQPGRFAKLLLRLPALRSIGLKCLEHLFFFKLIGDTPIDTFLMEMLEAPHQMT

O=[N+]([O-])c1cccc2c([N+](=O)[O-])cccc12
inactive: Potency [1] > 92 µM | Potency [2] | Potency [3] | Potency [4] | Potency [5] | Potency [6] | Potency [7] | Potency [8] | outcome [10] | activity change % (negative = inhibition) [11] -3.1% | Potency [12] | Potency [13] | Potency [14] | max response [15] 5.81% | max response [16] -6.41%
-11.5%: max response [9]

O=[N+]([O-])c1cc(Cl)c(Cl)c(Cl)c1
inactive: Potency [1] > 92 µM | Potency [2] | Potency [3] | outcome [17] | Potency [4] | Potency [5] | Potency [6] | Potency [7] | Potency [8] | outcome [19] | outcome [10] | activity change % (negative = inhibition) [11] 3.05% | Potency [12] | Potency [13] | Potency [14] | max response [15] -3.56%
9.3%: max response [9]
active: Potency [18] 25.1 µM

ClC=CCl
-1.25%: max response [9]
inactive: Potency [1] > 92 µM | Potency [2] | Potency [3] | outcome [20] | outcome [17] | Potency [4] | Potency [18] | Potency [5] | Potency [6] | Potency [7] | Potency [8] | outcome [19] | outcome [10] | activity change % (negative = inhibition) [11] -5.48% | Potency [12] | Potency [13] | Potency [14] | max response [15] -14.4% | max response [16] -11.1%

CCOP(=S)(OCC)Oc1nc(Cl)c(Cl)cc1Cl
-1.15%: max response [9]
inactive: Potency [1] > 92 µM | Potency [2] | Potency [3] | outcome [20] | outcome [17] | Potency [4] | Potency [18] | Potency [5] | Potency [6] | Potency [7] | Potency [8] | outcome [19] | outcome [10] | activity change % (negative = inhibition) [11] 4.5% and 5.64% and -7.44% | Potency [13] | max response [15] 0.0448% [middle of 4 runs]

O=C(O)C(Br)Br
inactive: Potency [1] > 92 µM | Potency [2] | outcome [20] | Potency [18] | Potency [5] | Potency [6] | Potency [7] | Potency [8] | outcome [19] | outcome [10] | activity change % (negative = inhibition) [11] 8.3% | Potency [12] | Potency [13] | Potency [14] | max response [16] -1.04%
-1.1%: max response [9]

CC(C)(C)OOC(=O)c1ccccc1
inactive: Potency [1] > 92 µM | Potency [2] | outcome [20] | outcome [17] | Potency [18] | Potency [6] | Potency [7] | Potency [8] | outcome [19] | outcome [10] | activity change % (negative = inhibition) [11] 11.4% | Potency [12] | Potency [13] | Potency [14] | max response [15] 3.96% and -1.99% | max response [16] 7.08% and -4.29%
3.54% and -7.62%: max response [9]

N#CC(Br)Br
inactive: Potency [1] > 92 µM | Potency [2] | Potency [3] | outcome [17] | Potency [5] | Potency [6] | outcome [10] | activity change % (negative = inhibition) [11] 17% | Potency [12] | Potency [13] | Potency [14] | max response [16] -22.9%
0.349%: max response [9]
